# Measurements reported in PMC5540273 (PLoS ONE, 2017).
# Legend:
# Settings in all cases: concentration: 1 μM, replicates: in singlicate; n = 1
# AMPK-alpha1 = test system: T1, AMPK-alpha1
# T1 construct: gene PRKAA1
# AMPK-alpha2 = test system: T2, AMPK-alpha2
# T2 construct: gene PRKAA2
# ANKK1 = test system: ANKK1
# ARK5 = test system: T3, ARK5
# T3 construct: gene NUAK1
# ASK1 = test system: T4, ASK1
# T4 construct: gene MAP3K5
# ASK2 = test system: T5, ASK2
# T5 construct: gene MAP3K6
# AURKA = test system: AURKA
# AURKB = test system: AURKB
# AURKC = test system: AURKC
# AXL = test system: AXL
# 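Also: KINOMEscan kinase panel screen.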
SMILES,%Inh (AMPK-alpha1) [%],%Inh (AMPK-alpha2) [%],%Inh (ANKK1) [%],%Inh (ARK5) [%],%Inh (ASK1) [%],%Inh (ASK2) [%],%Inh (AURKA) [%],%Inh (AURKB) [%],%Inh (AURKC) [%],%Inh (AXL) [%]
COc1ccc2cc(-c3nc(-c4ccccc4C(C)C)[nH]c3-c3ccncc3)ccc2c1 [SB-660566],17,0,6,18,16,3,5,30,0,36
CC(=O)c1c(C)c2cnc(Nc3ccc(N4CCNCC4)cn3)nc2n(C2CCCC2)c1=O,0,0,0,0,0,0,0,0,0,0
Cl.Cl.Cl.N#Cc1ccc(CCNc2nccc(-c3cccc(CN4CCNCC4)c3)n2)cc1 [GSK2137462],25,14,15,17,20,4,20,0,15,44
CNc1cc(-c2ccc3c(N)n[nH]c3c2)nc(N)n1 [GSK2224810],0,0,10,0,0,0,4,0,10,0
CC(=O)c1c(C)c2cnc(Nc3ccn(C)n3)nc2n(C2CCCC2)c1=O,20,0,0,0,0,0,4,0,0,0
COc1ccc(Nc2nccc(-c3ccc(NC(=O)c4cc5cc(F)ccc5[nH]4)cc3)n2)cc1 [GSK1229496],0,0,0,0,2,0,0,5,0,0
Cn1cncc1C(=O)NC1CCN(c2ccnc(Nc3ccc(F)cc3)n2)C1 (stereo not shown) [GSK1379717],0,12,0,9,10,3,0,23,8,0
Cc1ccc(NC(=O)Nc2ccc(Cl)cc2)cc1-c1ccc(C(=O)Nc2ccncc2)cc1 [GSK1398472],3,3,12,1,11,0,0,28,10,11
COc1cccc(NC(=O)Nc2ccc(C)c(-c3ccc(C(=O)Nc4ccncc4)cc3)c2)c1 [GSK1398474],0,13,10,20,2,0,14,0,40,25
Cc1ccc(NC(=O)c2ccc(Cl)cc2)cc1-c1ccc(C(=O)Nc2ccncc2)cc1 [GSK1398467],0,21,0,6,0,21,0,1,17,0
COc1ccc(CSc2nnc(-c3ccc4ncsc4c3)o2)cc1C(F)(F)F,0,13,0,10,0,4,0,13,0,0
O=c1cc(N2CCOCC2)nc2n(Cc3ccccc3F)ccn12 [GSK2297428],0,0,9,0,0,0,0,13,0,0
CC(C)c1cc(-c2ccc3c(N)n[nH]c3c2)nc(N)n1 [GSK2250882],0,0,8,0,0,7,–,18,56,0
CCCCc1nn2ncccc2c1-c1ccnc(NC2CC2)n1 [GW684374],0,0,8,12,0,0,30,12,38,0
Cc1ccccc1Cn1ccn2c(=O)cc(N3CCOCC3)nc12 [GSK2269905],0,1,10,5,0,0,0,30,0,9
COc1ccc(CSc2nnc(-c3ccc4c(c3)CCO4)o2)cc1,0,0,0,33,0,0,0,0,0,0
Cn1cncc1-c1cc2c(Nc3ccc(OCc4ccccc4)cc3)ncnc2cn1 [GW281179],0,0,0,13,9,0,0,25,5,0

SMILES,%Inh (AMPK-alpha1) [%],%Inh (AMPK-alpha2) [%],%Inh (ANKK1) [%],%Inh (ARK5) [%],%Inh (ASK1) [%],%Inh (ASK2) [%],%Inh (AURKA) [%],%Inh (AURKB) [%],%Inh (AURKC) [%],%Inh (AXL) [%]
Cc1ccccc1-c1cc(-c2c[nH]nc2-c2ccccn2)ccn1 [GW680061],1,0,0,0,0,14,0,4,6,0
COc1ccc(Nc2nccc(NCCNC(=O)Nc3cc(C)ccc3C)n2)cc1 [GSK1379899],0,0,0,0,0,0,0,14,36,4
O=C(Nc1n[nH]c2cc(-c3ccsc3)ccc12)C1CC1 [SB-732932],7,0,40,0,0,30,13,35,20,43
Fc1ccc(-c2nc3n(c2-c2ccncc2)CCS3)cc1 [GI98581],14,0,0,0,5,13,0,0,43,6
CNc1nc(-c2ccc3c(N)n[nH]c3c2)cc(N2C[C@@H](C(=O)NC3CCCCC3)OC[C@H]2C)n1 [GSK2375584],6,0,8,23,12,0,9,16,12,0
O=C(Nc1n[nH]c2nc(-c3ccco3)c(Br)cc12)C1CCN(Cc2ccccc2)C1.O=C(O)[C@H](O)[C@@H](O)C(=O)O (stereo not shown) [SB-742034],9,0,11,0,13,17,34,17,7,13
COC(=O)c1cccc(NC(=O)NC2CCN(c3ccnc(Nc4ccc(OC)cc4)n3)C2)c1 (stereo not shown) [GSK1379746],0,0,0,31,22,0,10,25,28,0
Cc1cnc(N)c(/C=C/c2cncc(C(=O)NCCc3ccc(Cl)cc3Cl)c2)c1.Cl [GSK190937],3,18,3,1,2,0,1,–,12,5
Cc1ccc(NC(=O)Nc2ccc(Cl)c(C(F)(F)F)c2)cc1-c1ccc(C(=O)Nc2ccncc2)cc1 [GSK1398470],2,16,15,14,0,0,0,0,8,17
CN1c2ccc(-c3ccc(C(N)=O)cc3)cc2-c2[nH]ncc2S1(=O)=O,0,0,0,0,0,0,0,21,0,5
COc1nccc(-c2c(-c3ccc(F)cc3)ncn2CCCN2CCOCC2)n1 [SB-282852],77,0,0,0,0,0,23,42,0,0
O=C1NC(=O)C(c2ccc(Cl)cc2)=C1Nc1cccc(Cl)c1 [SB-317651],0,0,0,0,3,0,0,35,0,20
Cn1cnc2c(N)ncnc21 [SKF-97623],5,0,0,0,0,0,5,0,0,10
CS(=O)(=O)CCNCc1nc(-c2ccc3ncnc(Nc4ccc5c(cnn5Cc5ccccc5)c4)c3c2)cs1.Cl.Cl [GW569716],0,0,0,0,0,0,32,29,0,0
CC[C@@H]1CO[C@H](C(=O)Nc2ccccc2)CN1c1cc(-c2ccc3c(N)n[nH]c3c2)nc(NC)n1 [GSK2376236],0,1,0,14,4,0,–,0,48,0
Nc1ncnc2occ(-c3ccc4c(c3)CCN4C(=O)Cc3cc(F)ccc3F)c12 [GSK2645446],4,0,3,12,0,0,0,48,40,34
Fc1ccc(-c2nc[nH]c2-c2ccncc2)cc1 [SB-217360],5,0,0,0,0,0,8,33,0,0
